Screening results from PubChem BioAssay.
tim10-1 inh – growth inhibitors of tim10-1 mutant yeast, primary screen, luminescence, uHTS | inhibition, % at 20 µM | S. cerevisiae tim10-1 ts strain growth, BacTiter-Glo, 24 h | 330,000 tested, 2.2% active | AID 463190, 2010;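 active = inhibition of at least 40%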;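 also: mutant grown at 25 °C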
tim23-1 inh – growth inhibitors of tim23-1 mutant yeast, primary screen, luminescence, uHTS. S. cerevisiae tim23-1 growth, BacTiter-Glo luminescence, 24 h. 330,000 tested, 1.3% active. inhibition, % at 20 µM. AID 463212, 2010;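 active = growth inhibition of the mutant yeast at or above 50%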;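 also: temperature-sensitive mutant grown at 25 °C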
PfHsp90 yeast 2 – growth inhibition of PfHsp90-expressing yeast, primary screen, antimalarial PfHsp90 inhibitor project, S. cerevisiae, BacTiter-Glo luminescence, single point, set 2 | inhibition, % at 9.4 µM | BacTiter-Glo ATP, 48 h; yeast lacking PDR1 and PDR3 efflux regulators | 310,000 tested, 0.32% active | AID 504621, 2011;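 active = every replicate shows inhibition above about 80%, whatever the replicate mean, limit read from the data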
NLRP3 yeast inh – NALP3 inflammasome inhibitors in reconstituted yeast, primary screen, luminescence, uHTS; 330,000 tested, 0.39% active; inhibition, % at 10 µM; AID 2825, 2010; Yeast reconstituted NLRP3/ASC/caspase-1, beta-gal luminescence, 24 h;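 active = inhibition of 50% or more; inactive = inhibition below 50%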
NALP1 inh – NALP1 inflammasome inhibitors in reconstituted yeast, colorimetric, S. cerevisiae, triplicate retest; S. cerevisiae NALP1/ASC/caspase-1 growth, X-gal OD620, 72 h; inhibition, % at 10 µM; 280,000 tested, 0.61% active; AID 2071, 2009; in the data active = inhibition mostly above about 24%, no sharp cut-off; inactive = mostly below about 32%
TIM10 inh – growth inhibitors of isogenic TIM10 control yeast, primary screen, counter-screen for tim10-1 yeast inhibitor project, luminescence, uHTS; S. cerevisiae TIM10 strain growth, BacTiter-Glo luminescence, 24 h; inhibition, % at 10 µM; 330,000 tested, 1.4% active;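 active = inhibition of 40% or more at the single tested concentration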;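 also: wild-type TIM10 isogenic control strain grown at permissive 25 °C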
tim10-1 confirm – growth inhibitors of tim10-1 mutant yeast, confirmation, single concentration, luminescence, S. cerevisiae. shares compounds with tim10-1 inh. S. cerevisiae tim10-1 ts strain growth, BacTiter-Glo, 24 h. inhibition, % at 20 µM. 7,400 tested, 56% active. AID 463213, 2010;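 active = inhibition of yeast growth at or above a set limit in either of two repeat tests at 20 µM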;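 also: tim10-1 mutant grown at permissive 25 °C to find synthetic lethal compounds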
TIM10 conf – growth inhibitors of wild-type TIM10 yeast, confirmation, counter-screen for tim10-1 synthetic lethality project, single concentration, luminescence, S. cerevisiae; S. cerevisiae tim10 strain growth, BacTiter-Glo luminescence, 24 h; 4,600 tested, 63% active; shares compounds with TIM10 inh; inhibition, % at 10 µM; AID 463215, 2010;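 active = inhibition of yeast growth at or above a set limit in either of two replicates at 10 µM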; also: this counterscreen used the strain with wild-type TIM10
tim23-1 conf – tim23-1 mutant yeast growth inhibitors, confirmation, luminescence, single concentration; 4,400 tested, 83% active; S. cerevisiae tim23-1 growth, BacTiter-Glo luminescence, 24 h; shares compounds with tim23-1 inh; inhibition, % at 20 µM;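 active = inhibition above about 39% in either of two replicate wells at 20 µM, limit read from the data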;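 also: temperature-sensitive tim23-1 mutant grown at 25 °C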
Each line names hits and unclear results; the compound was inactive in the other large screens (follow-up assays come after a bar, where shown). A selection: hits, their analogues and other compounds. The true share with any hit is near 4.2%.

Cc1cc2n(n1)C(c1c[nH]c3ccccc13)Nc1ccccc1-2 (centres undefined)	tim10-1 inh 60, tim23-1 inh 71, PfHsp90 yeast 2 125, TIM10 inh 40 | tim10-1 confirm 34 | TIM10 conf 33 | tim23-1 conf inactive
Cc1ccc(CSc2nnc(CS(=O)Cc3ccc(Cl)cc3Cl)n2C)cc1 (centres undefined)	tim10-1 inh 47.3, tim23-1 inh 50.8, TIM10 inh 47.5 | tim10-1 confirm 36.8 | TIM10 conf 48.4 | tim23-1 conf 44.1
O=C(CCN1C(=O)/C(=C/c2ccc(F)cc2)SC1=S)N[C@@H](CO)Cc1ccccc1	none
COc1cc(/C=N/N(c2ccccc2)c2ccccc2)ccc1O	none
COc1cccc(OC(=O)c2ccccc2)c1OC(=O)c1ccccc1	none (no result: tim10-1 inh, tim23-1 inh, NLRP3 yeast inh, NALP1 inh, TIM10 inh)
Cc1cc(C(=O)O/N=C(\N)c2ccc(C(C)(C)C)cc2)no1	tim10-1 inh 46.9, tim23-1 inh 69.6, TIM10 inh 60.9 (no result: PfHsp90 yeast 2) | tim10-1 confirm 58.0 | TIM10 conf 45.3 | tim23-1 conf 78.0
COc1ccc(CC(=O)OCC(=O)Nc2cccc(Cl)c2)cc1	none
CSc1n[nH]c2nc3c(c(=O)n12)C1(CCCC1)Cc1ccccc1-3	tim10-1 inh 47.9, tim23-1 inh 52.7 | tim10-1 confirm 50.7 | tim23-1 conf 55.1
COc1ccc(C(=O)O/N=C(\N)c2ccccc2)cc1	tim10-1 inh 70.7, tim23-1 inh 79.8, TIM10 inh 57.5 | tim10-1 confirm 68.0 | TIM10 conf 56.4 | tim23-1 conf 78.8
O=C(O)C1(Nc2ccc(Br)cc2)CCCC1	none (no result: tim10-1 inh, tim23-1 inh, NLRP3 yeast inh, NALP1 inh, TIM10 inh)
COc1ccc(Br)cc1/C=N/Nc1cccc(C(=O)O)c1	none
COc1cc(C=O)ccc1OCCSc1ccc(C)cc1	none (no result: NALP1 inh)
COc1cc(/C=C(/C#N)C(=O)NCc2ccccc2)cc(OC)c1OC	tim10-1 inh 55, tim23-1 inh 63 | tim10-1 confirm 49 | tim23-1 conf 61
Cc1ccc(C(=O)Oc2cc(N)n(S(=O)(=O)c3ccc(F)cc3)n2)cc1	tim10-1 inh 49.1, tim23-1 inh 51.8, TIM10 inh 44.7 | tim10-1 confirm 34.1 | TIM10 conf 49.4 | tim23-1 conf 42.7
CC1CCN(CC(CS(=O)(=O)c2ccc([N+](=O)[O-])cc2)N2CCC(C)CC2)CC1 (centres undefined)	tim10-1 inh 45, TIM10 inh 60 (no result: NALP1 inh) | tim10-1 confirm 49 | TIM10 conf 48
c1ccc(Nc2cc(-c3ccccc3)nc3ncnn23)cc1	tim10-1 inh 48.0, TIM10 inh 56.7 | tim10-1 confirm 42.7 | TIM10 conf 48.3
CCCCCCCCC/C(=N\O)c1ccccn1	tim10-1 inh 48, tim23-1 inh 65, PfHsp90 yeast 2 111, TIM10 inh 72 | tim10-1 confirm inactive | TIM10 conf inactive | tim23-1 conf 70
COc1ccc(C)cc1NC(=O)C1CCN(C(=O)C2CC(=O)N(c3ccc(C)cc3)C2)CC1 (centres undefined)	none
O=C(NC1CC1)c1ccc2c(c1)C1C3CCC(C3)C1C(c1ccccc1)N2 (centres undefined)	tim10-1 inh 50, tim23-1 inh 62, TIM10 inh 41 | tim10-1 confirm 42 | TIM10 conf inactive | tim23-1 conf 54
